Assay outcomes from PubChem BioAssay.
Sampled rows, rich in hits. Any-hit rate of the full collection: about 11%.
Pf growth 96h: P. falciparum growth inhibition at 96 hours. P. falciparum luciferase reporter growth, 96 h. Potency, µM (doses to about 28.7 µM), usual class: inhibitors. actives 6.9% (n = 320,000). AID 504834
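P. falciparum expressing integrated firefly luciferase grown in erythrocytes (2% hematocrit, 0.05% parasitemia final) with compounds for 96 hours at 37 C, 5% CO2. Growth inhibition read as loss of luminescence after adding luciferase detection reagent.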
NS1 inh: inhibitors of influenza NS1 protein function. AID 2326. Potency, µM (highest dose often 46.1 µM). actives 0.4% (n = 270,000); calls by dose curve; note: actives are rising curves; nearly all actives have a fitted effect of over 50% in size
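OD600 was taken as the measure of yeast growth restored by compound in an NS1-expressing S. cerevisiae strain. Cells had been washed out of glucose medium and diluted 1:100 into galactose -URA medium, pH 6.0.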
Sm TGR block: inhibitors of Schistosoma mansoni thioredoxin glutathione reductase; AID 485364; actives 3% (n = 360,000); Potency, µM (doses to about 114 µM), usual class: inhibitors; Q962Y6; purified TGR, DTNB reduction, TNB absorbance 405 nm; note: nearly all actives have a fitted effect of over 60% in size
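First, TGR (20 nM dispensed) and NADPH were mixed with compound. Second, a 15 min room-temperature incubation followed. Third, further NADPH and then DTNB were added to start the reaction. Finally, TNB absorbance was monitored kinetically.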
Pf growth 48h: P. falciparum growth inhibition at 48 hours (one generation). AID 504832. P. falciparum luciferase growth in erythrocytes, 48 h. Potency, µM (top dose mostly 28.7 µM), hits mostly inhibitors. actives 5.9% (n = 310,000)
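Luciferase-expressing P. falciparum in infected erythrocytes (2% hematocrit, 0.1% parasitemia final) in RPMI 1640/0.5% Albumax were exposed to compound for 48 hours at 37 C, 5% CO2; growth read as luminescence.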
AMA1 RON2 block: disrupts binding of P. falciparum AMA1 to RON2; AlphaScreen AMA1-biotinylated RON2 peptide binding; Potency, µM (top dose mostly 58.2 µM), usual class: inhibitors; actives 0.2% (n = 360,000); note: nearly all actives have a fitted effect of over 45% in size
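AMA1 (3D7) with his tag at 25 nM final met compounds first, then biotinylated RON2 peptide at 25 nM; detection used donor plus acceptor beads, 10 µg/mL apiece, read by AlphaScreen after 30 min at room temperature.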
Hits are given with their value; i = inactive; ? = inconclusive; nt = no result given. Unless noted, calls come from the whole dose curve; as a rule, active = well fitted curve in the direction sought with a large enough effect; inconclusive = small, poorly fitted or top-dose-only effect, or another doubt; inactive = no such curve, though single readings can be large; an effect the other way counts as inactive or inconclusive.

SMILES | Pf growth 96h | NS1 inh | Sm TGR block | Pf growth 48h | AMA1 RON2 block
O=C(NCCCN1CCOCC1)c1onc(CSc2ccccc2)c1C(=O)NCCCN1CCOCC1 | nt | nt | nt | nt | i
COc1cc(/C=C(\C#N)c2nc3ccccc3[nH]2)cc(Br)c1OCc1ccccc1 | i | i | i | 2.9µM | i
O=C(NNS(=O)(=O)c1ccc(C(=O)NC2CCCC2)cc1)c1ccncc1 | i | nt | i | i | i
COc1ccc(-c2c(=O)n(OCc3ccccc3[N+](=O)[O-])c3ccccc3[n+]2[O-])c(OC)c1 | i | i | i | i | i
O=C(NCc1nnc(SCc2ccc(C(F)(F)F)cc2)n1-c1ccccc1)C12CC3CC(CC(C3)C1)C2 | 1.7µM | ? | i | ? | i
COc1ccc(NC(=O)c2cnc(N3CCOCC3)c3ccccc23)cc1OC | nt | nt | i | nt | nt
Cc1cccc(C)c1NC(=S)N/N=C1\CC2CC=CC12 (stereo not given) | 9.28µM | i | i | ? | i
CCOc1c(Br)cc(/C=N\NC(=O)c2ccccc2)cc1OC | 8.3µM | i | i | 5.2µM | i
Cc1cccn2c(=O)c3cc(C(=O)NCCC4=CCCCC4)n(C)c3nc12 | ? | i | i | ? | i
COc1ccc(N2CCN(C(=O)c3cc4c(s3)CCCCC4)CC2)cc1 | ? | nt | i | ? | ?
CCc1ccc(NC(=O)CSc2nc(=O)n(Cc3ccco3)c3c2CCC3)cc1 | nt | nt | 45µM | nt | nt
Cc1cc(C)cc(NC(=O)C2C3C=CC4(O3)C2C(=O)N(CCCN2CCCCC2)C4C(=O)NC2CCCCC2)c1 (stereo not given) | i | i | i | ? | i
CC(=O)NNc1nc(-c2ccc(NC(C)=O)cc2)cs1 | i | ? | 40µM | i | i
COc1ccccc1N(Cc1cc2ccc(C)cc2[nH]c1=O)C(C)=O | ? | i | i | i | i
Cc1ccc(S(=O)(=O)N2CCN(C(=O)C(F)(F)F)C2c2ccc(N(C)C)cc2)cc1 (stereo not given) | 13µM | i | i | i | i
CCCc1cc(=O)oc2cc(C)cc(OCC(=O)NC3CC3)c12 | 2.1µM | i | i | 1.7µM | i
COc1ccc(CNC(=O)CSc2ncc3c(n2)-c2cc(Cl)ccc2N(C)S3(=O)=O)cc1 | nt | nt | i | nt | nt
CCOC(=O)C1CCCN(C(=O)CCCn2nc(C)n3c(cc4sccc43)c2=O)C1 (stereo not given) | 2.94µM | i | i | nt | i
N#Cc1nc(Cc2cccc3ccccc23)oc1NCCCN1CCOCC1 | i | i | i | ? | i
Cc1cc(Cl)c(S(=O)(=O)NCC2CCCO2)cc1OCC(=O)NC1CCCCC1 (stereo not given) | 5.9µM | i | i | nt | i
COc1ccc(S(=O)(=O)N2CCN(C)CC2)cc1NC(=O)c1ccccc1C | i | i | i | i | i
CCOc1ccccc1NC(=O)COC(=O)c1cc[n+]([O-])cc1 | i | i | i | ? | i
COc1ccc(CN2CCN(C(=O)c3ccco3)CC2)cc1OC | ? | nt | i | ? | i
O=C(Nc1ccc(Br)c2ccccc12)c1ccc2ccccc2c1O | 9.3µM | i | ? | 12µM | i
COc1ccccc1NC(=O)c1cccc(S(=O)(=O)N2CCN(Cc3ccccc3)CC2)c1 | 11.7µM | nt | i | ? | i
SMILES | Pf growth 96h | NS1 inh | Sm TGR block | Pf growth 48h | AMA1 RON2 block
O=C(CSC1=Nc2ccccc2N=C(c2ccc(F)cc2)C1)NCc1ccc(Cl)cc1 | nt | nt | i | nt | nt
O=C(c1noc2c1CCc1ccccc1-2)N1CCOCC1 | i | i | i | i | i
CCOC(=O)c1cnn(Cc2ccccc2)c1N | i | i | i | i | i
CCOC(=O)c1cc([N+](=O)[O-])c([N+](=O)[O-])cc1NC(C)=O | i | i | 0.501µM | i | i
C=CCS(=O)(=O)N1CCCC(N(C)CCc2ccc(OC)c(OC)c2)C1 (stereo not given) | 5.22µM | i | i | ? | i
CC1CCCCC12NC(=O)N(CC(=O)NC(=O)Nc1ccc3c(c1)OCCO3)C2=O (stereo not given) | i | i | 71µM | i | i
CCCn1c(N)c(C(=O)CSc2nnc(C3CC3)n2-c2ccccc2)c(=O)[nH]c1=O | 10µM | nt | i | ? | i
CC1C(=O)N2CCCc3cc(NC(=O)C(=O)NCCc4ccccc4)cc1c32 (stereo not given) | 13µM | nt | i | ? | i
Cc1cc(NS(=O)(=O)c2ccc(NC(=O)c3ccc([N+](=O)[O-])s3)cc2)nc(C)n1 | nt | nt | nt | nt | i
CC(=O)c1ccc(NC(=O)CSc2nccn2Cc2ccc3c(c2)OCO3)cc1 | nt | nt | i | nt | nt
Cc1c[nH]c2cccc(OCC(O)CNC(C)(C)C)c12 (stereo not given) | i | i | i | i | i
